# An excerpt weighted towards active compounds, which were near 4.3% of everything screened.
# D3 antag: D3 dopamine receptor (human) antagonism; AID 652054; D3R cells, DiscoveRx beta-arrestin luminescence, antagonist mode; stronger effect = lower value; hit rate 2.5% among 360,000; max response, negative = inhibition, %; P35462; in the data active = max response below about -50%; inconclusive = no clear call, values can overlap the other calls
#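 Cells expressing the human receptor were seeded at 1500 cells/well, incubated overnight at 37 degrees C in 5% CO2, then exposed to library compounds with dopamine controls for 90 minutes at 37 degrees C before luminescent detection.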
# GLP-1R inv ag: acts as inverse agonist at human GLP-1 receptor. P43220. HEK293 GLP-1R CRE-luciferase, luminescence, 24 h; GLP-1R form is constitutively active. hit rate 1.6% among 410,000. Potency, µM (series often up to 38.3 µM), usual class: inhibitors; also: nearly all actives have a fitted effect of over 55% in size
# Target sequence (P43220 whole entry, looked up): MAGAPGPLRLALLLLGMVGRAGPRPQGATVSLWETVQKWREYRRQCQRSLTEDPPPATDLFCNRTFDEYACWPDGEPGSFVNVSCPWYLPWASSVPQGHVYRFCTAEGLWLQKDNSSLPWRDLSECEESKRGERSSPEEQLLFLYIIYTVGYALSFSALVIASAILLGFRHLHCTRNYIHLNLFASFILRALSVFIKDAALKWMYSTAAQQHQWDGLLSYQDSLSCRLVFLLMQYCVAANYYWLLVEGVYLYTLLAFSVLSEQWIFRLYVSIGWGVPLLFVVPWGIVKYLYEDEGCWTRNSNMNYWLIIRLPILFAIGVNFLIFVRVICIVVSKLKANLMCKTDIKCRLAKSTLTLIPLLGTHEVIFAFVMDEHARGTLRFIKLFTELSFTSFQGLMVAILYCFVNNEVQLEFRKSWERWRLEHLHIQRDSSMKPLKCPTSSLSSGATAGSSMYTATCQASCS
#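 Inverse agonists were sought by their lowering of basal cAMP reporter luciferase output in HEK293 cells stably carrying constitutively active human GLP-1R, after 24 h compound treatment.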
# D3 ag: agonists of human D3 dopamine receptor; P35462; D3R DiscoveRx beta-arrestin cells, luminescence, 90 min; max activation, %; hit rate 0.58% among 410,000; in the data active = max activation above about 30%
#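 Cells at 1500/well, incubated overnight, then treated with pinned compounds (dopamine as control) for 90 min at 37 degrees C. DiscoveRx reagent added for 30 - 60 minutes at room temperature; luminescence read.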
# GLP1R ag: agonists of human GLP-1 receptor | HEK293 GLP-1R CRE-luciferase, luminescence, 4-6 h; cells express a hypersensitive GLP-1R form | hit rate 0.007% among 380,000 | Potency, µM (titrated, usually from 45.6 µM), usual class: activators | P43220
# A number is an active result; - = inactive; ? = inconclusive; . = not tested or not shown. Unless noted, calls follow the shape of the dose curve; as a rule, active = well fitted curve in the direction sought with a large enough effect; inconclusive = small, poorly fitted or top-dose-only effect, or another doubt; inactive = no such curve, though single readings can be large; an effect the other way counts as inactive or inconclusive.
SMILES,D3 antag,GLP-1R inv ag,D3 ag,GLP1R ag
COC(=O)c1ccn(-c2nc(-c3ccc(Cl)cc3)cc(C(F)(F)F)n2)n1,.,-,-,.
COc1ccc(C(=O)N2CCN(CCNC(=O)C(=O)Nc3ccc(F)cc3)CC2)cc1OC,-,-,-,-
COc1cc(OC)c(NC(=O)N2CCOc3ccc(C)cc32)cc1Cl,.,-,-,.
CCc1ccc(CNC(=O)c2cnc3sc4cc(OC)ccc4n3c2=O)cc1,.,-,-,.
Nc1sc2c(c1C(=O)NC1CCS(=O)(=O)C1)CCC2 (stereo not given),-,-,-,-
COc1ccc(OCC#CCN2CC(C)OC(C)C2)cc1 (stereo not given),-,-,-,-
O=C(c1ccc(N2CCN(C(=O)c3ccc(F)cc3F)CC2)cc1)c1cccc(F)c1,-,?,-,-
COc1ccc(-c2noc(CN(C)CCC3CCCCO3)n2)cc1 (stereo not given),-,?,34.7,-
COc1cc(NC(=O)C2=C(C)OCCS2)c(Cl)cc1C(=O)NCCN(C)C,-52.4,-,-,-
COC(=O)[C@@H]1[C@@H](C#N)C2(c3ccccc3-c3ccccc32)N(c2ccc(Cl)cc2)N1C#N,-54,?,-,-
CCCOCc1cc(CN2CCN(c3cccc(Cl)c3)CC2)c(O)c2ncccc12,.,?,-,.
CCC(=O)c1ccc2c(c1)N(CCCN(C)C)c1ccccc1S2,-109.4,11.2µM,-,-
CCN1CCN(C(c2cccs2)C(C)NS(=O)(=O)c2ccc(Br)cc2)CC1 (stereo not given),-,11.2µM,-,-
CCc1cccc(CC)c1NC(=S)NCCc1c(C)[nH]c2ccccc12,-,10µM,-,-
NCCO,.,.,-,-
Cc1ccc(-c2nc(NCCCN(C)C)c3ccccc3n2)cc1,-,10µM,-,-
COc1cccc(NC(=S)N(CCCN2CCC(C)CC2)Cc2cccs2)c1,-84,?,-,-
COC(=O)N/N=C/c1ccc(OS(=O)(=O)c2ccc(C)cc2)c(OC)c1,-,?,-,-
COc1cc(OC)c2cc(C(=O)N/N=C/c3ccccc3O)[nH]c2c1,-,?,-,-
COc1ccc2oc(-c3ccc(NC(=O)c4ccc(N5CCOCC5)c([N+](=O)[O-])c4)cc3)nc2c1,-,-,53.6,-
COc1ccc(NC(=O)c2cc3ccc(O)cc3o/c2=N\O)cc1,-,?,-,-
Cc1ccccc1C(=O)Nc1ccc(C(=O)N2CCCC(O)c3cc(Cl)ccc32)c(C)c1 (stereo not given),.,.,-,.
CN1c2ccccc2C(O)=C(C(=S)Nc2ccc(Cl)cc2)S1(=O)=O,-87,?,-,-
CCC(=O)OC1=C(C(C)=O)N(Cc2ccccc2)S(=O)(=O)c2ccccc21,.,-,-,.
COc1cc(C)ccc1NC(=O)Cc1csc(NC(=O)Nc2ccccc2OC)n1,-,10µM,-,-
SMILES,D3 antag,GLP-1R inv ag,D3 ag,GLP1R ag
CCOc1ccc(Nc2nc(C)c(NC(=O)c3cccc(OC)c3)c(Nc3ccc(OCC)cc3)n2)cc1,.,?,-,-
CSc1cccc(NC(=S)N(CCC(C)C)C2CCN(C(C)=O)CC2)c1,-,?,-,-
C=CCNCCCCOc1ccc(Br)cc1C,?,?,-,-
O=C(O)CSCC(=O)NC1CCSC1=O (stereo not given),.,.,-,-
COCC(=O)Nc1c(C(=O)Nc2cccc(OC)c2)oc2ccccc12,-,-,-,-
CC(=O)OC1C(OC(C)=O)C2C(C)CC3OC(=O)C(C)C3CC2(C)C1OC(C)=O (stereo not given),-,-,-,-
Cc1nn(Cc2c(Cl)cccc2Cl)c(C)c1NC(=O)CCCn1nc([N+](=O)[O-])c(Cl)c1C,-,2.5µM,-,-
CCOc1ccc(NC(=O)c2cccc(-n3cnnn3)c2)cc1,-,-,-,-
CCCCCCNCc1ccc(Br)cc1,-66,-,-,-
O=[N+]([O-])c1cc(C(F)(F)F)ccc1N1CCC(O)CC1,-,-,-,-
O=C(NCc1cccs1)C(=O)NCC(c1ccco1)N1CCN(c2ccccc2F)CC1 (stereo not given),-,?,73,-
COc1ccc(CC(=O)NCCN2CCCC2)cc1,-,-,-,-
O=C1[C@H]2[C@@H](c3ccccc3)N[C@]3(CCCN(Cc4ccc(C(F)(F)F)cc4)C3=O)[C@H]2C(=O)N1Cc1ccccc1,-,11µM,-,-
Cc1noc(NS(=O)(=O)c2ccc(NC(=O)c3ccc(Br)o3)cc2)c1C,-72,-,-,-
CC(=O)NCCC(=O)N1CCc2c([nH]c3ccccc23)C1c1cccc(Cl)c1 (stereo not given),-,5µM,-,-
Cc1ccccc1N(C(=O)c1cccs1)c1nc2ccccc2s1,-,2.2µM,-,-
COC(=O)C1=C(C)NC(C)=C(C(=O)O[C@H]2CCN(Cc3ccccc3)C2)C1c1cccc([N+](=O)[O-])c1 (stereo not given in full),.,.,.,-
CCc1ccccc1N1C(=O)N(C)c2ccccc2S1(=O)=O,.,?,-,-
CCOc1ccc2nc(N(Cc3cccnc3)C(=O)c3ccco3)sc2c1,.,-,-,.
COc1cc(C=O)ccc1OCCCOc1ccccc1C(=O)O,-54.7,2.24µM,-,-
O=C(NC(c1ccc(F)cc1)c1ccc2ccccc2n1)C1CCN(CCOc2ccc(F)cc2)CC1 (stereo not given),?,?,-,-
Cc1cc(C)c(CN2CCN(CCCn3cnc(C(=O)Nc4ccc(C)c(C)c4)n3)CC2)c(C)c1,-,13µM,-,-
COc1ccccc1NC(=S)NCCc1ccc(Cl)cc1,-,5.01µM,-,-
N#CCCNCC1(c2ccccc2)CCCC1,-54,-,-,-
CCCCn1c(N)c(N(CCOC)C(=O)COC(=O)COc2cc(C)c(Cl)cc2C(C)C)c(=O)[nH]c1=O,-,10µM,-,-
SMILES,D3 antag,GLP-1R inv ag,D3 ag,GLP1R ag
[O]=[Bi][O]C(=O)[O][Bi]=[O],.,.,-,-
CC1=C(C(=O)Nc2ccccc2)C(c2ccco2)C(C#N)=C(SCC(=O)OC(C)C)N1 (stereo not given),-,?,58,-
COc1ccccc1CC(=O)N(CCC1=CCCCC1)c1c(N)n(Cc2ccccc2)c(=O)[nH]c1=O,-83,-,-,-
CCc1ncc(C(O)c2ccc(Cl)cc2)n1Cc1ccccc1 (stereo not given),-,8.9µM,-,-
COc1cc(/C=C/c2ccc3cccc(O)c3n2)cc(OC)c1OC,-64,?,-,-
CC[C@@]1(c2ccccc2OC)ON(c2ccccc2C(F)(F)F)C1=O,-,-,-,-
CCOc1ccc(/C=N/NS(=O)(=O)c2ccc(C)cc2)cc1OC,-,-,-,-
Fc1ccc(-n2ncc3c(NCCC4=CCCCC4)ncnc32)cc1,.,-,-,.
CCOc1cc(NS(=O)(=O)c2ccccc2)c(OCC)cc1NC(=O)c1ccco1,-51,-,-,-

# Bioassay records deposited in PubChem by National Center for Advancing Translational Sciences (NCATS).
